# In the supplement of paper PMC6555819:
# Experiments:
# Experiment in all cases: PBM binding z-score (relative to random genomic background probes); higher = stronger binding; sequences stand for … in GC…GCGATTGACAGCGTAGAATGAAGG
# [1] = test system: FXR:RXRa (NR concentration 270 nM, RXRa partner concentration 90 nM)
# Summary of the method: (§1)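 Custom Agilent 4×180K protein-binding microarrays carried double-stranded probes, each with a 34-nt variable region. These regions held direct-repeat seeds, single-nucleotide variants, half-site ablations and random human genomic background sequences. Ligand-free nuclear receptor dimers were incubated on the arrays for 1 h, antibodies against each partner (one per run) detected binding, and scanned fluorescence was regression-normalized. Binding z-scores take the random background probes as reference.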
# [2] = test system: LXRa:RXRa (NR concentration 270 nM, RXRa partner concentration 90 nM)
# Summary of the method: as §1
# [3] = test system: LXRa homodimer (NR concentration 270 nM)
# Summary of the method: as §1
# [4] = test system: LXRb:RXRa (NR concentration 270 nM, RXRa partner concentration 90 nM)
# Summary of the method: as §1
# [5] = test system: LXRb homodimer (NR concentration 270 nM)
# Summary of the method: as §1
# [6] = test system: PPARa:RXRa (NR concentration 270 nM, RXRa partner concentration 90 nM)
# Summary of the method: as §1
# [7] = test system: PPARg:RXRa (NR concentration 180 nM, RXRa partner concentration 90 nM)
# Summary of the method: as §1
# [8] = test system: PPARg:RXRa 270nM:90nM, anti-RXR (NR concentration 270 nM, RXRa partner concentration 90 nM)
# Summary of the method: as §1
# [9] = test system: PPARg:RXRa 30nM:10nM, anti-RXR (NR concentration 30 nM, RXRa partner concentration 10 nM)
# Summary of the method: as §1
# [10] = test system: PPARg:RXRa 90nM:30nM, anti-RXR (NR concentration 90 nM, RXRa partner concentration 30 nM)
# Summary of the method: as §1
# [11] = test system: PPARg:RXRa DBDmut IVT, anti-RXR (DBD mutation: RXRa K156A/R161A, NR concentration 270 nM, RXRa partner concentration 90 nM)
# Summary of the method: as §1
# [12] = test system: PPARg:RXRa IVT, anti-PPARg (NR concentration 270 nM, RXRa partner concentration 90 nM)
# Summary of the method: as §1
# [13] = test system: PPARg DBDmut:RXRa IVT, anti-PPARg (DBD mutation: PPARg1 K132A/R137A, NR concentration 270 nM, RXRa partner concentration 90 nM)
# Summary of the method: as §1
# [14] = test system: PPARg DBDmut IVT, anti-PPARg (DBD mutation: PPARg1 K132A/R137A, NR concentration 270 nM)
# Summary of the method: as §1
# [15] = test system: PPARg homodimer (NR concentration 180 nM)
# Summary of the method: as §1
# [16] = test system: PXR:RXRa (NR concentration 270 nM, RXRa partner concentration 90 nM)
# Summary of the method: as §1
# [17] = test system: PXR homodimer (NR concentration 270 nM)
# Summary of the method: as §1
# [18] = test system: RARa:RXR (NR concentration 270 nM, RXRa partner concentration 90 nM)
# Summary of the method: as §1
# [19] = test system: RARa homodimer (NR concentration 270 nM)
# Summary of the method: as §1
# [20] = test system: RARb:RXRa (NR concentration 270 nM, RXRa partner concentration 90 nM)
# Summary of the method: as §1
Sequence,PBM binding z-score [1],PBM binding z-score [2],PBM binding z-score [3],PBM binding z-score [4],PBM binding z-score [5],PBM binding z-score [6],PBM binding z-score [7],PBM binding z-score [8],PBM binding z-score [9],PBM binding z-score [10],PBM binding z-score [11],PBM binding z-score [12],PBM binding z-score [13],PBM binding z-score [14],PBM binding z-score [15],PBM binding z-score [16],PBM binding z-score [17],PBM binding z-score [18],PBM binding z-score [19],PBM binding z-score [20]
CAAACTCGGTCACAGAGGTCAAAGTCCGTGCGTA,5.99,6.29,7.24,5.29,2.04,5.72,5.27,6.24,3.25,5.58,5.32,6.01,1.83,1.84,5.93,6.25,8.31,6.39,2.88,4.75
ACTAGCAGGCCAATTTTGGGTCACTCAAACAAAG,0.105,0.0624,0.139,0.747,-0.68,1.8,0.396,0.508,-0.304,-0.0238,1.13,1.84,0.126,-0.427,0.323,0.759,-0.305,1.38,-0.793,1.45
GCTGCTAGGTCAACTGATTGTCAGCTAAAGCTCG,4.09,2.79,-0.17,2.06,0.0753,3.54,2.73,3.13,0.683,2.12,4.92,4.51,-0.116,-0.522,0.898,1.19,-0.593,2.27,-0.584,4.25
ACAGGCAGGTGATGAAGGTAACTCAGGCTATCAT,-0.308,-0.138,-0.317,-0.214,-0.617,-0.126,0.575,-0.133,0.158,-0.0613,0.0324,0.0841,0.243,-0.423,-0.139,-0.235,0.0904,-0.0555,0.0189,0.121
TAGCCTAGGTCATTGGGCCAATATAGTACGCATC,4.69,3.66,1.13,2.95,0.235,4.38,4.57,4.16,1.53,3.46,3.03,4.13,0.385,0.532,1.58,1.83,-0.353,2.69,-0.0412,3.6
CAAACTAGGTCAAGGACAAAGTCGGTTTGTGCCA,3.65,2.54,0.38,1.43,0.178,4.59,7.75,6.74,4.87,6.38,8.57,8.47,0.998,1.42,2.03,1.6,0.0226,1.91,-0.478,4.15
CCTACTGGGACAAAAAGGTCATTGATGCCGATAA,3.77,4.52,4.09,4.16,0.878,4.96,3.4,4.19,2.01,3.72,4,4.26,0.444,-0.273,3.86,4.85,4.14,5.36,1.97,3.94
TCTCGGAGTACACGAAAGGTCAGAGCTCGACATC,2.31,3.69,2.03,3.2,-0.426,3.55,1.78,3.53,2.52,3.11,1.42,1.77,0.689,0.21,1.29,4,-0.3,4.04,-0.148,3.79
TCATATAGGTAAATGCTAGGTGAAATTCCGATCT,0.456,0.522,-0.0474,0.729,0.187,1.17,0.929,2.31,3.86,3.3,3.98,2.41,0.621,1.13,1.04,0.404,0.241,0.848,1.28,0.363
ATATGTAGGTAATCGGGTCATTCAGTTTGCGCAT,1.83,1.79,0.62,2.26,0.648,4.67,6.27,5.56,3.33,4.77,7.17,7.38,2.95,2.04,1.76,2.84,6.06,2.79,1.35,1.6
GGAACGAGGGCAAAGTTGATATCATCTGTCGACG,1.25,0.812,-0.316,0.894,-0.47,3.94,6.68,6.84,6.13,7.1,3.87,4.19,0.622,0.251,0.45,1.18,0.208,1.62,0.254,2.32
CCGACTGGGGTAAAGGTTACCATACTCAGTACGA,1.25,1.37,-0.204,2.11,-0.702,5.22,11.1,9.31,8.82,10.7,3.8,5.39,0.251,0.0634,1.25,1.93,-0.316,3.23,0.475,2.02
AGAATGAGGTTAAGATCAAGGAAACAGAATACAT,1.93,1.78,0.0429,1.71,-0.221,3.67,2.49,2.3,0.939,1.76,2.65,2.43,1.67,0.683,0.598,1.13,0.0373,1.75,0.928,1.88
AGAATGAGGTTACCAAAGATCACGGAAACGCTTG,2.28,6.94,0.129,3.82,-0.202,3.5,2.79,2.7,0.915,2.03,3.7,3.26,1.1,0.644,0.807,2.1,-0.253,2.3,0.0214,2.15
CGTCCAAGGTCTGCAGGTCAGTGAAAGCGACGTG,0.149,0.12,-0.428,0.0193,-1.21,0.759,-0.32,0.0368,-0.45,-0.257,0.404,0.652,-0.578,-0.887,0.2,0.243,-0.548,0.466,-0.728,2.16
